Test results as given in ChEMBL document CHEMBL3988442, “University of Dundee, Small-Polar-MMV Screening Library” (2021).
About 13,000 (27%) of roughly 48,000 compounds showed an effect of 50% or more. This is one part of the list.

The compounds below were run on Wolbachia pipientis (assay: Anti-Wolbachia Cell-Based Screen). Conditions: 5 µM.
Assay type: functional
Design: scale not given: in the data most compounds retested in dose-response had high values

SMILES | Percent Effect
CCc1cnc(C)nc1NC(CC)c1ncnn1CC (stereo unspecified) | 9.184%
CN1CCO[C@@H]2CN(C(=O)c3ccc4[nH]ccc4c3)CC[C@@H]2C1.O=C(O)C(F)(F)F | -13.85%
CS(=O)(=O)N1CCC(c2cnc(-c3cn[nH]c3)cn2)CC1 | 122.9581%
Cc1nc(C2CCCN2C(=O)COCc2ccccc2)no1 (stereo unspecified) | 102.7%
COc1ccc(F)c(CN2CCCC(O)(CNCc3ncc[nH]3)C2=O)c1 (stereo unspecified) | 0.3473%
CC(C)c1cc(C(=O)N(Cc2ccncc2)CC2CCCO2)no1 (stereo unspecified) | 4.129%
O=C(CSc1ccc2c(c1)OCCO2)NS(=O)(=O)c1cc(F)ccc1F | -16.91%
COc1ccc(C)cc1CCNS(=O)(=O)c1ccc2c(c1)CCC(=O)N2 | -14.2%
COc1cccc2c1OCC(C(=O)NC1CCN(S(C)(=O)=O)CC1)C2 (stereo unspecified) | 11.83%
CC(C)(C)CC(=O)NC[C@H]1OC[C@@H](NC2CCC(F)(F)CC2)[C@@H]1O | -11.06%
COC(=O)CCNC(=O)c1ccoc1CN1c2ccccc2CC1C (stereo unspecified) | -5.639%
COCCN1CC[C@H](O)[C@@H]1Cc1ccccc1.O=C(O)C(F)(F)F | -7.454%
CN(C)C(=O)CN1C(=O)CCC12CCN(Cc1cccs1)CC2.O=C(O)C(F)(F)F | 103.6%
COc1cccc(S(=O)(=O)NC(=O)COC2CCCCC2)c1 | 79.48%
CN1C[C@@H](NC(=O)C(C)(C)C)C[C@H]1C(=O)NCc1ncc[nH]1 | -5.014%
CN(c1ccc(F)c(F)c1)S(=O)(=O)c1cc(C(=O)O)cs1 | 2.683%
COc1nc2c(cc1C(=O)N1C[C@H](N)C[C@H]1C(=O)NC(C)C)CCC2 | -26.43%
CC(C)Cc1nc(CN2CCC(N3CCN(C)C3=O)CC2)no1 | -0.1019%
Fc1ccc(OC2CCN(CCn3cncn3)CC2)cc1 | 1.97%
CC(C)NC(=O)O[C@H]1COCCN(c2nc3ccccc3s2)C1 | 11.5%
O=C(NC1CCCC1)N1C[C@H]2CN(c3ccccn3)C[C@@]2(C(=O)O)C1 | -9.055%
COc1ccc(N2CCCN(CC(=O)N3CCNC(=O)C3)CC2)cc1 | -7.971%

SMILES | Percent Effect
CC(C)c1cc(NCC2(CO)CCCC2)ncn1 | 7.781%
C=C(C)CNC(=O)C1CCCN(C2CCN(C(C)C)CC2)C1 (stereo unspecified) | -1.601%
Cl.O=C(OCC1CCCN1)c1cccc(NC(=O)c2ccco2)c1 (stereo unspecified) | -13.38%
CCN(Cc1ccoc1)C(=O)c1ccncc1O | 2.225%
Cc1cccc(CN2CCC3(CC2)CC(c2cccnc2)C(=O)N3C)n1.O=C(O)C(F)(F)F.O=C(O)C(F)(F)F (stereo unspecified) | 108%
Cn1c(Cn2cccn2)nnc1C1CCCN(c2ccncc2F)C1 (stereo unspecified) | 5.271%
Cc1cc(C)cc(C(C)NCc2nnc(C)s2)c1 (stereo unspecified) | -26.09%
COc1ccc2c(c1)CCCC2CC(=O)O (stereo unspecified) | -1.038%
Cc1ccc(C(=O)N2CC[C@@H]3CN(C4CCOCC4)CCO[C@@H]3C2)o1.O=C(O)C(F)(F)F | 105.9%
Cn1cnnc1S(=O)(=O)C1CCN(C(=O)c2ccsc2)CC1 | -15.33%
CC(C)CC(CO)NS(=O)(=O)Cc1ccon1 (stereo unspecified) | 92.95%
Cc1noc2ncc(C(=O)N3CCCC(n4cccn4)C3)cc12 (stereo unspecified) | -8.644%
Cc1cccc(OCC(=O)N(Cc2ccncc2)C2CC2)c1 | -0.008091%
c1cnc(N2C[C@H](OCC3CCOCC3)[C@H]3COC[C@H]32)nc1 | -13.81%
CCS(=O)(=O)N1CCCC(n2nnn(-c3ccccc3)c2=O)C1 (stereo unspecified) | 133%
N#Cc1ncn(CCC(=O)Nc2cc(Cl)ccc2Cl)n1 | 94.62%
CC(c1ccccc1F)N(CC(N)=O)C1CC1 (stereo unspecified) | 1.619%
CN(Cc1ccncc1)C1COC2(CCN(c3ncc(F)cn3)CC2)C1.O=C(O)C(F)(F)F.O=C(O)C(F)(F)F (stereo unspecified) | -12.58%
O=C(c1cc2c(s1)CCCCC2)N1CCC(c2ncc[nH]2)CC1 | 88.07%
Cc1c[nH]nc1C1CCCN1Cc1ncc[nH]1.O=CO (stereo unspecified) | 85.61%
COCCN1CCCC1c1nccnc1Nc1ncc(C)s1 (stereo unspecified) | 100%
O=C(Nc1ccc(OC(F)F)cc1)N1CCC(c2nnc[nH]2)CC1 | -4.065%

SMILES | Percent Effect
CC(=O)N1[C@H](Cn2cncn2)C[C@@H]2CN(Cc3nccs3)CC[C@@H]21 | 4.372%
Cn1cc(CN2C[C@@H]3OCCN(CC4CCCC4)[C@@H]3C2)cn1 | -2.926%
O=C1CCc2cc(S(=O)(=O)NCc3cc4n(n3)CCCNC4)ccc2N1 | -2.764%
Cc1csc(CN2CC[C@H]3C(=O)N(c4cccnc4)CCO[C@H]3C2)n1 | 6.542%
Cc1nc(CN2CCCN(CC(=O)Nc3ccncc3)CC2)no1 | -12.37%
Cc1ccccc1-c1cncc(C2CCN(C(C)C)CC2)n1 | -0.08562%
CCn1nc2nc(SCC(=O)O)cc(C(F)F)c2c1C | 86.56%
CCOC(=O)NCC(=O)Nc1nc2ccccc2n1C(C)(C)C | 17.02%
CCOc1ncccc1C(=O)N1CCCC1Cn1cc(C)cn1 (stereo unspecified) | 90.55%
COc1ccc2c(c1)C(C(=O)N(C)CCc1cnn(C)c1)CC(=O)N2 (stereo unspecified) | 2.797%
O=C(CNCCn1cccn1)NCC1(c2ccccc2)CCC1 | 123.8%
COc1cccc(CCC2CCCN(C(=O)c3ccc(OC)o3)C2)c1 (stereo unspecified) | -11.16%
O=C(CNC(=O)C1CC1)NCCOc1cccc(Cl)c1Cl | 3.053%
Cc1nn(C)c(C)c1C1CCCN1Cc1cn2ccsc2n1 (stereo unspecified) | 7.69%
O=C(O)C(F)(F)F.c1cncc(-c2ccc3c(c2)C2(CC3)CCN(c3nncs3)CC2)c1 | 7.623%
Cn1c(CN2CCN(CC3CC3)CC2)nnc1C1CCC1 | -1.801%
CC(=O)N1CCN2C(=O)N(Cc3ccc(F)cc3)C[C@H]2C1 | -0.8027%
CC(C(=O)NC1CC1)n1nc(-c2cccs2)cc(N)c1=O (stereo unspecified) | 130.1%
Cc1cncc(C2CCCN(C(=O)c3cccn3C)C2)n1 (stereo unspecified) | 5.721%
COc1ccc(C(C)N(C)Cc2c(C(C)(C)C)[nH]c3ncccc23)cc1 (stereo unspecified) | 103.1%
O=C(NC1CCN(CC2CC2)C1)c1ccc(C(=O)c2cc[nH]c2)cc1 (stereo unspecified) | 2.424%
Cc1noc(C(C)Nc2ccc3oc(=O)[nH]c3c2)n1 (stereo unspecified) | -7.057%

SMILES | Percent Effect
CNS(=O)(=O)c1cccc(CNc2ccc(C#N)cn2)c1 | 2.285%
COc1ccccc1NCC(=O)NCc1cc[nH]n1 | 15.35%
O=C(O)CCc1cccc(C2CCCN2Cc2cccc(Cl)c2)n1 (stereo unspecified) | 91.67%
COc1c(C2CCCN2C(=O)c2ccc(Cl)o2)c(C)nn1C (stereo unspecified) | 6.578%
CSCc1ccc(N(C)CC2CCCN(C(C)C)C2)nc1 (stereo unspecified) | -13.33%
Fc1ccc(-c2cnc(CN3CCCC3Cn3cccn3)o2)cc1 (stereo unspecified) | -6.963%
COc1ccccc1OCC(=O)NS(=O)(=O)c1ccc(F)cc1F | -4.254%
Cc1nnc(CSc2n[nH]c(-c3ccccn3)n2)o1 | 3.251%
CC(C(=O)NCC1(c2cccc(Br)c2)CCC1)S(C)(=O)=O (stereo unspecified) | -10.98%
COc1ccccc1CN1CCCC(Cc2nccnc2N)C1 (stereo unspecified) | 104.1%
CC(C)OCCCNC(=O)N(C)C(C)c1ccc(-n2cncn2)cc1 (stereo unspecified) | -7.098%
Cc1cc(N2CCC(n3cc(CN4CCC[C@@H]4CO)nn3)CC2)ccn1 | -20.23%
CNC(=O)NCC(=O)Nc1ccccc1N1CCc2ccccc21 | -5.269%
CN(C)c1ccc(CNC(=O)NCCc2cccs2)cn1 | 93.45%
CCc1ncnc2c1CCN(C(=O)Cc1ccccn1)CC2 | -1.286%
Cc1nc2n(n1)CC(NCC(=O)N(C)Cc1cccs1)CC2 (stereo unspecified) | 8.702%
CN1CCC(NC(=O)c2cc(F)cc(Cl)c2O)C1=O (stereo unspecified) | 115.3%
CCS(=O)(=O)c1ccc2c(c1)OCCO2 | -1.362%
N#Cc1ccsc1C(=O)N1CCCCC1Cn1cccn1 (stereo unspecified) | -3.499%
O=C1CCCN1CCCC(=O)N1CCCCC1c1ccc(F)cc1 (stereo unspecified) | -8.614%
CCn1nc2c(cc1=O)CN(Cc1nc(N)c3ccccc3n1)CC2 | 12.33%
CNC(=O)c1nc(CN2CCOC(C(F)(F)F)C2)no1 (stereo unspecified) | -14.11%

SMILES | Percent Effect
CC(=O)N(C)Cc1ncn2c1CN(C(=O)C1CCCO1)CCC2 (stereo unspecified) | 106.4%
Cc1ccccc1CS(=O)(=O)CC(=O)N(C)Cc1ccccc1F | -29.58%
COc1ccccc1-c1ncc(CN2C[C@H](O)[C@@H](N3CCCC3)C2)s1 | 6.619%
Cn1cc(CN2CCC(c3cc(CCO)[nH]n3)C2)cn1 (stereo unspecified) | 135.9%
O=C(C[S+]([O-])Cc1ccc(F)cc1)N1CCc2sccc2C1 (stereo unspecified) | 1.066%
CN(C)[C@@H]1CCN(c2ncccn2)[C@H]1Cc1ccccc1 | -9.311%
COc1ccc([C@@H]2CN(Cc3cccnc3N)C[C@H]2N(C)C)cc1 | 89.74%
CCN(CC1CCOC1)C(=O)c1cc(Cl)c2c(c1)OCO2 (stereo unspecified) | -2.452%
CC(C)(C)c1n[nH]c(C2CN(C(=O)Cn3ccccc3=O)CCO2)n1 (stereo unspecified) | 103.2%
Cn1cc(CN2CCC3(C2)CN(Cc2ccsc2)C3)cn1.O=C(O)C(F)(F)F.O=C(O)C(F)(F)F | -10.11%
Cc1ccccc1C(CC(=O)NCc1nnc(N)s1)c1ccccc1 (stereo unspecified) | 1.078%
CSCC[C@@H](CO)n1ccnc1-c1nccn1C | -1.218%
CSc1ccc(CN(C(=O)c2cc[nH]n2)C2CC2)cc1 | -13.27%
CCC(=O)N1CCCC1c1nc(N(C)C)ncc1-c1ccc(Cl)cc1 (stereo unspecified) | 84.51%
CCOc1ncccc1C(=O)Nc1c(C)cnn1CC1CC1 | 12.64%
CCOCC1CN(Cc2cccc(C#N)c2)Cc2nccn2C1.O=C(O)C(F)(F)F (stereo unspecified) | 5.676%
COCCN1CCN(C(=O)c2cc(C(C)C)on2)[C@H]2CS(=O)(=O)C[C@H]21 | 8.676%
CC(C)c1ccc(/C=C/CC(=O)NC2CCN(C(N)=O)CC2)cc1 | -28.76%
